# Lmaj promast: Leishmania major promastigote growth inhibition. Leishmania major promastigotes, resazurin fluorescence viability. inhibition, % at 10 µM. 9% of 200,000 active. AID 1063; in the data active means inhibition above about 50%;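 further: promastigotes grown with compound for 44 hours at 28 °C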
# INS promoter inh: TRM-6 insulin promoter activity inhibition; 0.9% of 130,000 active; TRM-6 cells (human fetal islet line), insulin promoter-eGFP reporter, imaging; reporter expression induced with tamoxifen; AID 1273; inhibition, % at 2 µM;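 active means inhibition above the mean plus 3 SD, with well images judged a real hit on visual review, cut at about 60% in these data, passing the limit was not always enough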
# Insulin prom up: MIN6 insulin promoter up-regulation. MIN6 insulin promoter-GFP reporter, high-content imaging; hits give high values. z-score at 5 µM. 0.3% of 190,000 active. AID 1625;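 active means z-score above 3 at 5 µM with at least 500 cells counted in the well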
# Autophagy mod: modulators of autophagy. MEF GFP-LC3 puncta imaging; test concentration mostly 10 µM. calls only at 10 µM (by protocol). 0.98% of 190,000 active. AID 463193;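 active means percentage of spot-positive cells more than 3 SD above its plate mean, without a fluorescence outlier flag or 80% toxicity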
# WT yeast gro inh: growth inhibition of WT yeast, mitochondrial fusion screen; inhibition, % at 10 µM; 2.1% of 190,000 active; mitochondrial fusion phenotypic screen, WT strain; in the data active means inhibition above about 58%; tested in S. cerevisiae
# Hits are given with their value; 0 = inactive; ? = inconclusive; - = no result shown; + = active, no number. The list is not random: actives were taken first. Their share in the collection is about 11%.
SMILES,Lmaj promast,INS promoter inh,Insulin prom up,Autophagy mod,WT yeast gro inh
CC(C)C(=O)N(c1cc2sc(=O)oc2c2ccccc12)S(=O)(=O)c1cccs1,50,0,-,0,92
O=C(Nc1ccccc1N1CCOCC1)c1cc(-c2ccncc2)nc2ccccc12,0,0,-,0,0
Cc1noc(/C=C/Nc2ccc(F)cc2F)c1[N+](=O)[O-],0,0,0,0,0
O=C(Cn1nc(C(F)(F)F)cc1C1CC1)NCc1ccccc1F,0,0,0,0,0
O=C(Nc1ncc(Cc2ccccc2Cl)s1)c1ccc(-c2cccc([N+](=O)[O-])c2)o1,92,0,0,0,0
S=c1[nH]nc(COc2cccc(Cl)c2)n1Cc1ccccc1,0,0,0,0,73
COC(=O)CSc1nc(NC#N)nc(NC(C)C)n1,0,0,0,0,0
Oc1ccc(NCc2ccccc2OCc2ccccc2F)cc1,100,0,0,0,0
Cc1ccc(Cl)cc1NC(=S)N(Cc1cccs1)C1CCCC1,0,-,0,0,0
COc1cnc(-c2ccccn2)nc1Sc1ccccc1,100.3,0,0,0,0
CCOCCCNS(=O)(=O)c1ccc(NC(=O)N2c3ccccc3Sc3ccccc32)cc1,100,-,0,0,0
Cc1cc(C)n2nc(C(=O)Nc3ccc(S(=O)(=O)N(C)C)cc3)nc2n1,-,-,0,-,-
OCCC1CN(Cc2ccc3c(c2)CCO3)CCN1Cc1ccc(F)cc1 (configuration not stated),75,-,0,0,0
O=C(CN1CCN(c2ccccn2)CC1)Nc1ccc(Cl)c(C(F)(F)F)c1,0,0,0,0,0
O=C(CN1CCCC1)NC12CC3CC(CC(C3)C1)C2,50.7,0,0,0,0
COc1ccc(N2CCN(CC(O)COc3ccc4c(c3)CCC4)CC2)cc1 (configuration not stated),92,0,-,0,0
O=C(CSCc1ccccc1Br)N/N=C/c1ccccc1C(=O)O,0,0,0,0,0
C=CCc1ccc(OCCCN2CCCC(C)C2)c(OC)c1 (configuration not stated),100,0,-,0,0
O=C(NC1CCCC1)C(c1ccc(F)cc1)N(Cc1ccc(F)cc1)C(=O)c1ccn[nH]1 (configuration not stated),0,-,0,0,0
Cc1ccc(C23CC4CC(CC(NC(=O)N5CCN(C)CC5)(C4)C2)C3)cc1,84.5,0,0,0,0
O=C(COc1ccccc1)NCC(=O)N/N=C/c1ccco1,56.0,0,0,0,0
O=C(Nc1ccnc(-c2ccncc2)n1)C1CC1,0,-,0,0,0
CCOc1ccc(-n2c(-c3ccccc3)c[n+]3c2CCC3)cc1,94,-,?,0,0
CCCCCCN1C2=NCCN2c2ccccc21,0,84,0,0,0
CC(CCc1ccccc1)N(C)CC(O)c1cccc([N+](=O)[O-])c1 (configuration not stated),-,-,0,-,-
SMILES,Lmaj promast,INS promoter inh,Insulin prom up,Autophagy mod,WT yeast gro inh
CCC(=O)NC(Nc1sc2c(c1C(=O)OC)CCC2)C(Cl)(Cl)Cl (configuration not stated),73.3,0,0,0,0
Cc1c(C(=O)O)cccc1-c1ccc(/C=C2/NC(=O)N(c3ccccc3)C2=O)o1,0,-,3.9,0,0
Cn1cc(CN2CCCC(C(=O)c3ccc(-c4ccccc4)c(F)c3)C2)cn1 (configuration not stated),86.8,-,0,0,0
COc1ccc(N2C(=O)C(CC(=O)Nc3ccc(F)cc3)N(CCc3ccc(OC)c(OC)c3)C2=O)cc1 (configuration not stated),0,0,0,0,0
CC(/C=N/NC(=O)c1cc(-c2ccc(Cl)cc2)nc2ccccc12)=C\c1ccco1,62,0,-,0,0
COc1ccc(CCN2C(=O)c3[nH]nc(-c4ccccc4O)c3C2c2ccccc2)cc1OC (configuration not stated),59.9,0,0,0,0
O=C(Nc1ccc2c(c1)OCCO2)N1CCOCC1,0,78,0,0,0
O=C(Nc1ccc(Br)c(C(F)(F)F)c1)c1ccc(C(F)(F)F)cc1,-,-,0,-,-
CCn1cc(Cl)c(C(=O)N2N=C(c3ccc4ccccc4c3)CC2c2ccccc2O)n1 (configuration not stated),73,67,0,0,0
N#CC1(Cc2ccc([N+](=O)[O-])cc2)c2ccccc2C=CN1C(=O)c1ccccc1 (configuration not stated),51.1,0,-,0,0
CC(=O)C1=C(S(=O)(=O)c2ccc(C)cc2)CS(=O)(=O)C1,0,0,0,0,0
CN(C)CCNC(=O)c1cc2c(s1)-c1ccccc1OC2,91,-,0,0,0
O=C(CSCc1c(F)cccc1Cl)Nc1ccccc1C(=O)N1CCOCC1,0,-,0,0,0
O=C(NC(Cc1c[nH]c2ccccc12)C(=O)NCc1ccc(F)cc1)OCc1ccccc1 (configuration not stated),0,0,0,0,0
CCCc1nc(NCc2ccncc2)c2nnn(Cc3ccccc3F)c2n1,57.4,0,-,0,0

# Source: PubChem BioAssay (several laboratories)
